Laboratory results: PubChem BioAssay
Calls of active or inactive are those of the source.

Experiment: CREB reporter modulators under forskolin, primary screen, cell-based, PC12, CRE-LacZ reporter, forskolin-stimulated (AID 1146);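 further: PC12 cells with 6xCRE LacZ reporter stimulated by forskolin 10 µM; beta-galactosidase reporter signal reflecting CREB driven transcription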
Conditions: luminescence, 4.5 h, higher = more signal, called active from +8 up or from −8 down

z-score, inactive:
C=C(COC)/C(=C/C[C@@H](OC(C)=O)c1cccc(OCCO)c1)c1cc(C(=O)OC)ccc1OC -1.89
CC(C)(C)OC(=O)CC[C@]1(C(=O)NCCN2CCOCC2)N=C(c2ccc(OCCCO)cc2)O[C@H]1c1ccccc1CN=[N+]=[N-] -1.79
CC(=O)NCCCC[C@@H]1NC(=O)[C@@H]2C[C@H](C(=O)NCCCCCCN(C)C)[C@H](c3ccc(O)cc3)N2C1=O -1.19
Cc1ccc(S[C@]2(C(=O)O)CC(=O)N(Cc3ccccc3)[C@@H]2c2ccc(CO)cc2)cc1 -0.84
O=C1c2ccccc2[C@](Cc2ccccc2I)(C(=O)NCC(F)(F)F)[C@H](c2ccc(CO)cc2)N1Cc1ccccc1C(F)(F)F -0.112
O=C1OCCC=C[C@H]2OC34C=CCN(Cc5ccccc5)C(=O)[C@H]3N(CCO)C(=O)[C@@H]4C12 (some centres undefined) -0.894
C=CCNC(=O)[C@H]1[C@@H]2C(=O)O[C@@H](c3ccccc3)[C@@H](c3ccccc3)N2[C@@H](c2ccccc2OCCO)[C@]12C(=O)N(C(=O)OCCOC)c1ccc(C#CCC(C(=O)OC)C(=O)OC)cc12 0.105
COc1ccc([Si](C)(C)[C@H]2[C@H](CC(=O)N3Cc4ccccc4C[C@H]3CO)O[C@@]3(C(=O)N(Cc4cccc(N5CCOC5=O)c4)c4ccccc43)[C@@H]2C)cc1 -1.25
CC(C)N1CC=CC23O[C@@H]4/C=C\CCCOC(=O)C4[C@H]2C(=O)N(CCO)[C@@H]3C1=O (some centres undefined) -0.457
